This is a sample that favours compounds with a hit; in the whole collection about 6% have one here.
D3 antag = qHTS of D3 Dopamine Receptor Antagonist: qHTS; D(3) dopamine receptor (Homo sapiens), P35462; max response, negative = inhibition, %; AID 652054, 2013; D3R cells, DiscoveRx beta-arrestin luminescence, antagonist mode; stronger effect = lower value; hit rate 2.5% among 360,000; in the data active = max response below about -50%; inconclusive = no clear call, values can overlap the other calls
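Cells expressing the human receptor were seeded at 1500 cells/well, incubated overnight at 37 degrees C in 5% CO2, then exposed to library compounds with dopamine controls for 90 minutes at 37 degrees C before luminescent detection.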
D1 PAM = Potentiators of Human D1 Dopamine Receptor: qHTS. D(1A) dopamine receptor (Homo sapiens), P21728. potentiation, % at 10 µM. HEK293 TREx D1 cells, calcium flux, dopamine EC20 potentiation. hit rate 0.036% among 360,000. AID 504651, 2011; in the data active = potentiation above about 30%
Target sequence (P21728 whole entry, looked up): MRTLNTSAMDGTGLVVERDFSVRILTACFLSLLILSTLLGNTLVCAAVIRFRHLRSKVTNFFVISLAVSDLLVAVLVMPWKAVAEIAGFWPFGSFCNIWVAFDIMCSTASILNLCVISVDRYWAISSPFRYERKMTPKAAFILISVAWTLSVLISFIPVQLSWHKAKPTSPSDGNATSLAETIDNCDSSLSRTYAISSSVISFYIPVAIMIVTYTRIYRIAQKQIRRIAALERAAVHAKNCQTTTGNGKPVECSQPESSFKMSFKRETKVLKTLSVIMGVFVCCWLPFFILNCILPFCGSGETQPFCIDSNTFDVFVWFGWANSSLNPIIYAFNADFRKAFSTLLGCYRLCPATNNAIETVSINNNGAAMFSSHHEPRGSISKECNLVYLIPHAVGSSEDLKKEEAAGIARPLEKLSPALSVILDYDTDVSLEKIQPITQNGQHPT
D1 agonist = Allosteric Agonists of the Human D1 Dopamine Receptor: qHTS; activation, % at 2 µM; hit rate 1% among 360,000; HEK293 T-REx D1 cells, calcium flux, agonist mode; D(1A) dopamine receptor (Homo sapiens), P21728; AID 504660, 2011; in the data active = activation above about 30%
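Agonism was scored from calcium flux recorded over 180 s (1 read/s) after pintool compound addition, following a 10-cycle baseline. Cells were inducible force-coupled HEK293 TREx D1, plated overnight at 30 C and loaded with no-wash calcium dye.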
D1 antag = Antagonist of Human D 1 Dopamine Receptor: qHTS; activity change, negative = inhibition, % at 10 µM; D(1A) dopamine receptor (Homo sapiens), P21728; hit rate 3.2% among 360,000; HEK293 TREx D1 cells, calcium flux, dopamine EC80; stronger effect = lower value; in the data active = activity change below about -30%
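After overnight tetracycline induction at 30 C, force-coupled D1 HEK293 cells took up a no-wash calcium dye at room temperature. Compounds were added and monitored 180 s, and the response to EC80 dopamine was then recorded.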
D3 ag = qHTS of D3 Dopamine Receptor Agonist: qHTS; D(3) dopamine receptor (Homo sapiens), P35462; D3R DiscoveRx beta-arrestin cells, luminescence, 90 min; max activation, %; hit rate 0.58% among 410,000; AID 652048, 2013; in the data active = max activation above about 30%
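Agonist mode: compounds and dopamine controls were applied to plated cells for 90 min at 37 degrees C after an overnight attachment at 1500 cells/well. Luminescent read-out followed 30 - 60 minutes at room temperature with DiscoveRx detection reagent.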
A number is an active result; i = inactive; ? = inconclusive; nt = no result shown.

SMILES | D3 antag | D1 PAM | D1 agonist | D1 antag | D3 ag
Cc1ccc2nc(N3C(=O)C(O)=C(C(=O)c4ccc(C)o4)C3c3cccc(O)c3)sc2c1 (configuration not stated) | i | i | i | -35 | i
N#Cc1cnn2ccc(-c3ccc4c(c3)CCC4)nc12 | i | i | i | -31 | i
CC(NS(=O)(=O)c1ccc(Cl)c(Cl)c1)C(=O)Nc1cccnc1 (configuration not stated) | -56.6 | nt | nt | nt | i
Cc1ccc(C(c2sc3nc(-c4ccco4)nn3c2O)N2CCCC2)cc1 (configuration not stated) | nt | i | i | nt | i
CCOc1ccc(N=c2scc(-c3ccccc3)n2CCO)cc1 | i | i | i | i | i
CC1CN(c2ccc(Cl)cc2)c2nc3c(c(=O)n(CC(=O)O)c(=O)n3C)n2C1 (configuration not stated) | nt | i | i | i | i
COc1cccc(N2CCN(C(=O)c3cnn(-c4ccccc4Cl)c3C3CCN(C(=O)OC(C)(C)C)CC3)CC2)c1 | nt | i | i | -49 | i
CCN(CC)C(=O)Cn1c(=O)n(-c2ccc(C)c(C)c2)c(=O)c2c3c(sc21)CCCCC3 | nt | i | i | i | i
O=C(CN1C(=O)C2(SCC(=O)N2c2cccc(Cl)c2)c2ccccc21)NCc1ccccc1 (configuration not stated) | nt | i | i | i | i
Cc1cc(=O)[nH]c2nc3ccccc3n12 | i | nt | nt | nt | i
CCCS(=O)(=O)NC(=O)C1(C)CCCN(C(=O)c2ccc(F)cc2Cl)C1 (configuration not stated) | i | nt | nt | nt | i
C/C(=N\N=C1\NC(=O)CC(C(=O)O)S1)c1cccs1 (configuration not stated) | i | nt | nt | nt | i
CC(C)(C)c1ccc(C(=O)COC(=O)CN2C(=O)NC3(CCCC3)C2=O)cc1 | i | i | i | -31 | i
O=C(Cn1c(=O)oc2ccccc21)Nc1ccc2c(c1)OCCO2 | i | i | i | i | i
Cc1csc(N/N=C/c2ccc([N+](=O)[O-])cc2)n1 | i | i | i | -35 | i
CN(CCOc1ccccc1)S(=O)(=O)c1ccc2oc3ccccc3c2c1 | i | i | 40 | -43 | i
O=C(C1CCN(S(=O)(=O)N2CCOCC2)CC1)N1CCc2ccccc21 | i | i | i | i | i
COc1ccc(S(=O)(=O)Nc2cccc(C(C)=O)c2)cc1Br | i | i | i | i | i
Cc1ccc(S(=O)(=O)N2[C@H](CC(=O)Oc3ccccc3)OC[C@@H]2C(C)C)cc1 | i | nt | nt | nt | i
Cc1ccc(-n2nc3c(=O)n(CC(=O)NCc4ccco4)nc(C)c3c2C)cc1 | nt | i | i | -34 | i
CCC(C)NC(=O)Nc1ccc(Br)cc1 (configuration not stated) | i | i | i | i | i
CCCCc1ccc(Nc2nc(CCC)cc(=O)[nH]2)cc1 | i | i | i | i | i
COc1ccc(Br)cc1CN1CCCC(C(=O)N2CCCCCC2)C1 (configuration not stated) | ? | i | i | -33.7 | i
O=C(NC(=S)Nc1nc(-c2cccc([N+](=O)[O-])c2)cs1)c1ccccc1Cl | i | i | i | i | i
Cc1c(C)n(C)c2ccc(C(=O)NCCCN3CCN(c4ccccc4F)CC3)cc12 | -82 | i | i | i | i
SMILES | D3 antag | D1 PAM | D1 agonist | D1 antag | D3 ag
COc1ccc(-c2nnn(CC(=O)N(Cc3ccc(F)cc3)C(C(=O)NC3CCCC3)c3ccc(F)cc3)n2)cc1 (configuration not stated) | -60.4 | nt | nt | nt | i
CCOC(=O)c1nn(-c2ccc(C)cc2)c(=O)cc1OCC(=O)Nc1cc(C)ccc1OC | i | i | i | -42.4 | i
CC(O)CNCCOc1ccccc1OCc1ccccc1 (configuration not stated) | -80 | i | i | i | i
COc1cc(/C=C(\C#N)C(=O)c2ccc(O)c(O)c2)cc(I)c1O | i | i | 38 | i | 40
Cc1cccc2c(N)c3c(nc12)CCCC3 (tested in a mixture with another compound) | i | i | i | i | i
O=C(Nc1c(-c2ccccc2)[nH][nH]c1=O)c1ccco1 | i | nt | nt | nt | i
COCCNCCOc1ccccc1-c1ccccc1 | -83 | i | i | -31 | i
Cc1oc(-c2ccc(Cl)cc2)nc1CN1CCCC(C(=O)NCc2ccco2)C1 (configuration not stated) | -73.5 | i | i | i | i
O=C(CSc1nc(-c2ccccc2)[nH]c1-c1ccccc1)Nc1ccc2c(c1)OCO2 | nt | i | i | -30 | i
Cc1c(C)n(C)c2ccc(C(=O)NCCCN3CCN(c4ccc(F)cc4)CC3)cc12 | -56 | i | i | i | i
CCCN(CCC)S(=O)(=O)c1ccc(N2CCCCS2(=O)=O)cc1 | nt | i | i | i | i
COc1ccc(CCNC(=S)Nc2ccc(OC)cc2)cc1 | i | i | i | i | i
CC(C)c1[nH]nc2c1C1(CCN(Cc3ccccc3)CC1)C(C#N)=C(N)O2 | -92 | i | i | i | i
CCOc1cccc2cc(C(=O)NCc3ccc(C)cc3)c(=N)oc12 | i | i | i | i | i
Cc1ccc2c(=O)c(C(=O)c3ccc(Cl)cc3)cn(CC(=O)Nc3ccc4c(c3)OCCO4)c2n1 | nt | i | i | i | i
CCOc1ccc(CC(=O)NC2CC(=O)N(c3ccc(C)c(C)c3)C2)cc1 (configuration not stated) | nt | i | i | nt | i
O=[N+]([O-])c1ccc(Cl)c(/C=N/n2c(COc3ccccc3)n[nH]c2=S)c1 | -58 | i | i | i | i
C#CCOCCOCCOCCNc1nc(N2CCOCC2)nc(N2CCN(C(=O)CCCCCCCCCCNC(=O)[C@H](CO)n3cc(CCCCCN)nn3)CC2)n1 | i | i | i | i | i
Cc1csc(SCc2nnc(-c3ccccc3Br)o2)n1 | i | i | i | i | i
CNS(=O)(=O)c1cccc(C(=O)OCC(=O)c2cc(C)n(-c3ccc4c(c3)OCO4)c2C)c1 | i | i | i | -39 | i
Cc1ccc(NC(=O)C[n+]2ccccc2)cc1[N+](=O)[O-] | -59 | nt | nt | nt | i
O=C(O)CCc1cc(I)c(Oc2ccc(O)c(I)c2)c(I)c1 | nt | i | 85 | i | nt
CCOC(=O)CN(C(=O)Cn1nnc(-c2ccc(OC)cc2)n1)C(C(=O)NC1CCCC1)c1ccc(F)cc1 (configuration not stated) | i | i | i | i | i
CCCCn1nnnc1SCC(=O)NCc1ccccc1 | -55 | i | i | i | i
COc1ccc(S(=O)(=O)NC(C)C(=O)Nc2ccccc2)cc1Cl (configuration not stated) | i | i | i | i | i
CCc1nnc(SCc2nc(-c3ccccc3Cl)oc2C)c2cc3sc(C)cc3n12 | nt | i | i | i | i
COc1ccc(/C=N/NC(=O)CCn2cnc3ccccc32)cc1 | i | i | i | -51.2 | i
COc1ccccc1CNC(=O)c1ccc2c(c1)N(Cc1cc(C)ccc1C)C(=O)c1ccccc1S2 | nt | i | i | -38 | i
CC(=O)c1ccccc1OCCOc1ccccc1C(C)=O | i | i | i | i | i

Screening results: PubChem, National Center for Advancing Translational Sciences (NCATS)
